A selection: hits, their analogues and other compounds. The true share with any hit is near 3.4%.
TEAD-YAP block = TEAD-YAP interaction inhibition. HEK-TIYL cells, TEAD-Gal4/YAP UAS-luciferase luminescence. inhibition, % at 9.12 µM. hit rate 1.4% among 640,000; in the data active = inhibition above about 32%
MITF inh = blocks human microphthalmia-associated transcription factor; AlphaScreen MITF homodimerization, bead proximity signal; hit rate 0.91% among 650,000; inhibition, % at 2.6 µM; in the data active = inhibition above about 50%
FBW7 act = activators of human E3 ligase FBW7 | AlphaScreen FBW7–phospho-cyclin E peptide binding, activator screen | normalized activity (activation), % at 26.1 µM | hit rate 0.13% among 650,000; in the data active = normalized activity above about 1.9%;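 also: purified mutant Fbw7 with reduced substrate affinity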
Target sequence (Q969H0 whole entry, looked up): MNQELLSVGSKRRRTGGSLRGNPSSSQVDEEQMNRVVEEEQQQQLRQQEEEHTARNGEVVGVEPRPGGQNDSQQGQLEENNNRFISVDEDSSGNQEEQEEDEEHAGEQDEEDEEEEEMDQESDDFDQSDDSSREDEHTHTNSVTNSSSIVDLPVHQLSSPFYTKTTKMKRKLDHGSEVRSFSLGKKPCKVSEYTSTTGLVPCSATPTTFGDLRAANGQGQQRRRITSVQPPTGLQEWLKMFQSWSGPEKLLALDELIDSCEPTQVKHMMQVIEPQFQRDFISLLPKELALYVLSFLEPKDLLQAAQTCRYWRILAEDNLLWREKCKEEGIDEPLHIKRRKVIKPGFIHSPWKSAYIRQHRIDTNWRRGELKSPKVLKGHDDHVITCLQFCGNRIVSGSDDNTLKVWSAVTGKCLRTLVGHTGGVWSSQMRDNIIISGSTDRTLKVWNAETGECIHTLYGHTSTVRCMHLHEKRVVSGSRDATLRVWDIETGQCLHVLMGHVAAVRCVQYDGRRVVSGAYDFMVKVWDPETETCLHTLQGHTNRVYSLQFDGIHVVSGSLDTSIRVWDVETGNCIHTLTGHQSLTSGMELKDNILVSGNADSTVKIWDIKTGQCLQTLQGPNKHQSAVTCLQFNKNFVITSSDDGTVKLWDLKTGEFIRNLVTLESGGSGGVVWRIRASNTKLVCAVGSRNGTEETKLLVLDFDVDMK
GPR151 ag = activates the human receptor GPR151; hit rate 1% among 650,000; Q8TDV0; PathHunter beta-arrestin GPR151 cells, luminescence; activation, % at 11.2 µM; in the data active = activation above about 4.9%
A number is an active result; – = inactive; · = not tested or not shown.

SMILES	TEAD-YAP block	MITF inh	FBW7 act	GPR151 ag
OCc1cccc(-c2cnn3c(N4CCC[C@H]4CO)ccnc23)c1	66.3	–	–	–
O=C(N/N=C/c1cccc(O)c1O)c1ccc(O)cc1	–	57	–	–
CN(C)c1ccc(CNCc2ccccc2Cl)cc1	–	–	–	–
COc1ccc(CC(=O)Nc2cccc(-c3nc4ncccc4o3)c2)cc1OC	70.7	–	–	–
COc1ccccc1C(c1nnnn1C1CCCCC1)N1CCCC1 (stereo not drawn)	–	–	–	–
CC(=O)c1ccc(OCC(=O)Nc2nccs2)cc1	55	–	–	–
CC(=O)C1=C(Nc2ccc(C)cc2)CC(C)(O)C(C(C)=O)C1c1ccc(F)cc1 (stereo not drawn)	–	–	–	–
CC(=O)Nc1ccc(Nc2ccnc(Nc3nccc4ccccc34)n2)cc1	48	–	–	–
Cc1ccc(C2=Nn3c(nnc3-c3ccccc3)SC2)cc1	60	–	–	–
O=C(O)c1ccc(N/N=C/C2=C(N3CCOCC3)C(=C\c3ccccc3)/CC2)cc1	–	62	–	–
CC(=O)O[C@@H]1CS(=O)(=O)C[C@H]1Nc1ccc(Cl)cc1	–	–	–	–
O=C1CC(Nc2ccc(N3CCOCC3)cc2)C(=O)N1C1CCCCC1 (stereo not drawn)	–	–	–	–
Cc1cc(NCCc2ccc(O)cc2)nc(Nc2ccc(-n3ccnc3)cc2)n1	42	–	–	–
COc1ccc(Cc2cnc(NC(=O)COc3ccccc3Cl)s2)cc1	58.0	–	–	–
Cc1ccc2nc(-c3ccc(N)cc3O)oc2c1	–	–	–	–
COc1ccc(Cn2c(CCC(=O)Nc3ccc4c(c3)OCCO4)nc3cccnc32)cc1	–	–	–	–
NC(=O)Nc1nc2cc(Cl)cc(Cl)c2[nH]c1=O	–	–	–	–
CCOC(=O)C(N)CSC1CC(=O)N(c2ccc(OC)cc2)C1=O (stereo not drawn)	–	–	–	–
Cc1ccc2nsnc2c1S(=O)(=O)Nc1ccc(I)cc1	55	–	–	–
O=S(=O)(NCC1CCCO1)c1ccc(-c2ccc(S(=O)(=O)NCC3CCCO3)cc2)cc1 (stereo not drawn)	52	–	–	–
CCc1cc2c(=O)c(-c3ccc4c(c3)OCCO4)coc2cc1OCC(=O)O	87.1	–	–	–
O=[N+]([O-])c1cccc(C2Nc3ccc4ccccc4c3C3C=CCC32)c1 (stereo not drawn)	40.2	–	–	–
COC(=O)c1cccc(NS(=O)(=O)c2ccc(C)cc2)c1	53	–	–	–
CCOc1ccc(-n2c(C)cc(/C=C3/C(=N)N4C=C(C)SC4=NC3=O)c2C)cc1	–	–	–	–
C/C(=N/Nc1nc(-c2ccccc2)cs1)C(C)(C)C	60.9	–	–	–
SMILES	TEAD-YAP block	MITF inh	FBW7 act	GPR151 ag
O=C(NC1CCCC1)C1CCC(=O)N1C1CCCCC1 (stereo not drawn)	–	–	–	–
O=C(Nc1ccc(Br)cc1F)c1cncc(Br)c1	–	–	–	–
O=C(O)c1cccc(N/N=C/c2ccccn2)c1	–	–	–	–
COc1cc(Nc2nc(-c3ccc(C(N)=O)cc3)nc3c2ncn3Cc2ccc(C(F)(F)F)cc2)cc(OC)c1OC	53	–	–	–
CCOC(=O)C1=C(C)NC(=S)NC1c1ccccc1OCC(=O)Nc1ccc(C)cc1 (stereo not drawn)	36	–	–	–
C=CCNC(=S)NNc1nc(Nc2ccccc2)nc(N2CCCCC2)n1	33.9	–	–	–
O=C(Nc1ccccc1)NC1CCNCC1	–	–	–	–
O=C(O)CCC/C=C\C[C@H]1[C@@H](/C=C/[C@@H](O)CCc2ccccc2)[C@H](O)C[C@H]1O	·	–	·	–
CCCC(=O)Oc1c(Sc2ccccc2[N+](=O)[O-])c(C)nn1C(C)(C)C	34.3	–	–	–
CC(C)C[C@H]1C(=O)N2CCN(C(=O)c3ccccc3Cl)C[C@@H]2C(=O)N1C	–	–	–	–
COc1ccc(Nc2nc3c(C)cccn3c(=O)c2C=NCc2ccccc2)cc1	–	–	–	–
CCc1ccc2c(c1)NC(=O)C2(C)Cc1cccc(C(=O)OC)c1 (stereo not drawn)	44.1	–	–	–
O=S(=O)(NCC1CCCO1)c1ccc(Cc2ccc(S(=O)(=O)NCC3CCCO3)cc2)cc1 (stereo not drawn)	43	–	–	–
O=C(NCC1CCOCC1)c1cc(COc2ccc3ncccc3c2)on1	33	–	–	–
Cc1c(Cl)cccc1NC(=O)c1ccccc1C(=O)O	–	–	–	–
COC(=O)c1ccc(-c2nc3cc(Cl)c(N)cc3s2)cc1	47	–	–	–
CCOc1ccc(-c2cn[nH]c2N)cc1	48	–	–	–
Cc1ccc(Oc2ccc(S(=O)(=O)N3CCOCC3)cc2C(N)=O)c(-n2nc3ccccc3n2)c1	41	–	–	–
COc1ccc(CNC(=O)N2CCC(c3nnc(C4CC4)s3)CC2)cc1	–	–	3.1	–
CCOC(=O)C1(CCCc2ccccc2)CCN(C(=O)c2c(C)nc3ncccn23)CC1	–	–	–	–
CC(=O)Nc1ccc(NC(=O)c2ccnc(Nc3ccc(N4CCOCC4)cc3)c2)cc1	–	–	–	–
COc1cc(CN2CCC(c3nc(-c4ccccc4)no3)CC2)cc(OC)c1	–	–	–	–
COc1cccc(/C=N/Nc2ccc([N+](=O)[O-])cc2)c1	–	–	–	–
COc1ccc(-c2nnc(Nc3nc4c(F)cccc4s3)o2)c(OC)c1	–	–	–	–
CCC(C)c1ccc(OCC(=O)NNC(=O)c2ccc(F)cc2)cc1 (stereo not drawn)	–	–	–	–
SMILES	TEAD-YAP block	MITF inh	FBW7 act	GPR151 ag
Cc1ncc2c(c1CNC(=O)C1CCCO1)CCN(Cc1ccccc1-c1ccco1)C2 (stereo not drawn)	–	–	–	–
CC1=NN(c2ccc(Cl)cc2)C(=O)/C1=C\c1ccc([N+](=O)[O-])o1	–	–	–	–
CN(C)c1cccc(Nc2ccc(N3CCC(C(=O)NCc4cccc(C(F)(F)F)c4)CC3)nn2)c1	–	–	–	–
CC(Nc1ncnc2ccccc12)c1ccccc1 (stereo not drawn)	56	–	–	–
O=C(NCCC1=CCCCC1)c1ccc2c(=O)n(-c3ccccc3)c(SCc3nc4ccccc4[nH]3)nc2c1	–	–	–	–
COc1ccc2c(c1)CC(c1nc3cc(-c4ccncc4)ccc3c(=O)[nH]1)CO2 (stereo not drawn)	–	–	–	–
COc1cccc(/C=N/NC(=O)c2ccc(O)cc2O)c1O	42	–	–	–
N#Cc1nc(-c2ccc(Cl)cc2)oc1NCc1cccc2c1OCO2	–	–	–	–
O=S1(=O)C=CC(Nc2cccc3ccccc23)C1 (stereo not drawn)	33	–	–	–
COc1cccc(C(NC(=O)c2ccccc2)c2ccc3cccnc3c2O)c1 (stereo not drawn)	–	–	–	–
COc1ccc(Nc2cc(C)nc(-n3nc(C)cc3C)n2)cc1OC	69.2	–	–	–
O=[N+]([O-])c1ccc(N2CCOCC2)c(/C=N/NC(=S)Nc2ccccc2)c1	–	–	–	–
Cc1nc(-c2coc3cc(O)cc(O)c3c2=O)cs1	–	–	–	–
CC(=O)c1ccc(OCc2cc(C(=O)N(C)C(C)c3ccon3)no2)cc1 (stereo not drawn)	–	–	–	–
